Measurements from the supplement of paper PMC6555819.

How the values were obtained:
Assay in all cases: PBM binding z-score (relative to random genomic background probes); higher = stronger binding; sequences stand for … in GC…GCGATTGACAGCGTAGAATGAAGG
[1] = system: PPARg:RXRa DBDmut IVT, anti-RXR (DBD mutation: RXRa K156A/R161A, NR concentration 270 nM, RXRa partner concentration 90 nM)
Outline: (§1)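 Ligand-free nuclear receptor dimers were bound for 1 h to custom Agilent 4×180K protein-binding microarrays. Detection used antibodies against each partner (one per run). Binding z-scores rest on regression-normalized fluorescence, with random background probes as the reference.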

[2] = system: PPARg:RXRa IVT, anti-PPARg (NR concentration 270 nM, RXRa partner concentration 90 nM)
Outline: as §1

[3] = system: PPARg DBDmut:RXRa IVT, anti-PPARg (DBD mutation: PPARg1 K132A/R137A, NR concentration 270 nM, RXRa partner concentration 90 nM)
Outline: as §1

[4] = system: PPARg DBDmut IVT, anti-PPARg (DBD mutation: PPARg1 K132A/R137A, NR concentration 270 nM)
Outline: as §1

[5] = system: PPARg homodimer (NR concentration 180 nM)
Outline: as §1

[6] = system: PXR homodimer (NR concentration 270 nM)
Outline: as §1

[7] = system: RARa:RXR (NR concentration 270 nM, RXRa partner concentration 90 nM)
Outline: as §1

[8] = system: RARa homodimer (NR concentration 270 nM)
Outline: as §1

[9] = system: RARb:RXRa (NR concentration 270 nM, RXRa partner concentration 90 nM)
Outline: as §1

[10] = system: RARb homodimer (NR concentration 270 nM)
Outline: as §1

[11] = system: RARg:RXRa (NR concentration 270 nM, RXRa partner concentration 90 nM)
Outline: as §1

[12] = system: RARg homodimer (NR concentration 270 nM)
Outline: as §1

[13] = system: RXRa DBDmut IVT, anti-RXR (DBD mutation: RXRa K156A/R161A, NR concentration 90 nM)
Outline: as §1

[14] = system: RXRa homodimer (NR concentration 180 nM)
Outline: as §1

[15] = system: THRa:RXRa (NR concentration 90 nM, RXRa partner concentration 90 nM)
Outline: as §1

[16] = system: THRa homodimer (NR concentration 90 nM)
Outline: as §1

[17] = system: VDR homodimer (NR concentration 270 nM)
Outline: as §1

Sequence | PBM binding z-score [1] | PBM binding z-score [2] | PBM binding z-score [3] | PBM binding z-score [4] | PBM binding z-score [5] | PBM binding z-score [6] | PBM binding z-score [7] | PBM binding z-score [8] | PBM binding z-score [9] | PBM binding z-score [10] | PBM binding z-score [11] | PBM binding z-score [12] | PBM binding z-score [13] | PBM binding z-score [14] | PBM binding z-score [15] | PBM binding z-score [16] | PBM binding z-score [17]
CCTTACGGGTCACTCTAGGTTATAGCATCGGAGT | 3.21 | 3.69 | 0.202 | -0.339 | 1.82 | 0.568 | 3.43 | 0.346 | 3.68 | 3.22 | 4.35 | 4.38 | 2 | 4.27 | 4.93 | 0.527 | 1.39
CCTTACAGGTCAAGGTTATAGCACGGGTGGTACG | 3.89 | 4.19 | 0.977 | 0.925 | 3.36 | 0.575 | 4.39 | 1.94 | 4.65 | 3.78 | 5.27 | 5.53 | 1.83 | 4.72 | 3.18 | 1.33 | 1.73
GGAACGAGGGCATTCGAGTTGATAGCATGGCGAT | 2.91 | 2.18 | -0.045 | 0.402 | -0.267 | 1.45 | 0.423 | -0.292 | 1.73 | 0.687 | 0.932 | 1.3 | 3.13 | 0.756 | 3.03 | -0.775 | 2.78
ATGTGTAGGTTACATCCGGGTCATTCAGGCTATG | 2.96 | 4.13 | 1.02 | 1.88 | 3.03 | 2.51 | 4.01 | 1.12 | 2.37 | 3.32 | 3.75 | 2.19 | 0.811 | 2.95 | 3.94 | 2.75 | 3.1
AATACAGGGTCACTGGGCCAGAGTAGGTACGAAT | 4.06 | 5.96 | 1.16 | 2.2 | 3.2 | 0.0493 | 4.88 | 1.05 | 4.3 | 3.72 | 5.73 | 5.37 | 2.35 | 6.2 | 3.59 | 1.3 | 2.73
ATCGAAAGGTCGAAGGTGAGTCTACCCACCCGAA | 0.133 | 2.34 | 0.449 | 0.43 | 1.56 | 0.264 | 4.57 | -0.143 | 3.74 | 2.48 | 4.41 | 3.67 | 0.805 | 5.11 | 2.24 | -0.0307 | 0.891
ATATGGAGGTTAGCTGGGGTCATTCAGACTAGGC | 2.62 | 2.93 | 1.36 | 1.19 | 2.73 | 5.39 | 5.62 | 1.8 | 3.66 | 4.32 | 4.94 | 3.85 | 2.22 | 6.26 | 5.44 | 3.66 | 5.52
CTCCAAAGGTCGGTTGAGGTGAGTATACGGATAA | 0.32 | 1.01 | 0.267 | -0.816 | 1.53 | 0.251 | 2.58 | -0.204 | 3.18 | 2.61 | 2.87 | 2.9 | 0.951 | 2.46 | 5 | 1.56 | 0.508
AGAACGAGGGCAATGAGTTCATAGCACGGGTGGC | 3.4 | 3.12 | 0.564 | 0.148 | 0.482 | 15.2 | 2.56 | 0.017 | 2.79 | 2.84 | 2.78 | 2.56 | 3.91 | 2.42 | 2.58 | 0.398 | 10.3
ATATGTAGGATATCGGGTCATTCAGTTTGCGCAT | 3.29 | 4.09 | 1.47 | 1.41 | 1.07 | 4.53 | 2.53 | 1.03 | 1.66 | 2.18 | 1.75 | 1.44 | 1.12 | 2.23 | 3.15 | 2.18 | 2.6
CTCGAAAGGTCGTGCTCAGGTGAGTACACCAAAC | 1.21 | 2.09 | 1.56 | 1.04 | 2.94 | 0.541 | 4.67 | 0.374 | 4.05 | 2.93 | 5.5 | 4.41 | 2.36 | 5.63 | 4.01 | 1.21 | 2.52
CGTCAACGTTCAACTAAGGTAACGTAAAGCACGC | -0.0681 | 0.225 | 0.181 | -0.155 | 0.349 | -0.0969 | 2.07 | 0.331 | 0.991 | 0.8 | 0.496 | 0.603 | 0.449 | 0.587 | 3.84 | 1.68 | 0.137
AATACAGGGTCGCTAGGCCAGAGTAGGTACGAAT | 0.129 | 1.16 | 0.521 | -0.263 | 0.213 | -0.199 | 0.9 | 0.178 | 1.49 | 0.921 | 1.37 | 1.37 | 0.47 | 1.52 | 1.09 | 0.0627 | 0.727
ATCTCTAGGTTAAAGTTCAGTGAATCCCGAGGAT | 4.45 | 5.47 | 1.98 | 1.29 | 2.11 | 1.85 | 3.99 | 1.65 | 3.28 | 2.94 | 3.52 | 3.27 | 1.18 | 4.46 | 2.3 | 0.775 | 3.12
GATAAAGGGTCAGCTAGAGGCCAGAGTATGGAAA | 2.27 | 2.89 | 0.542 | -0.0188 | 3.27 | -0.0592 | 4.78 | 1.02 | 5.21 | 4.46 | 7.34 | 6.77 | 1.54 | 5.05 | 3.06 | -0.108 | 0.772
CTCGAAAGGTCGGTTGAGGTCAGTATACGGATAA | -0.211 | 1.36 | 0.0267 | 0.122 | 3.1 | 2.85 | 4.9 | 1.04 | 4.13 | 4.41 | 4.95 | 4.93 | 1.63 | 4.02 | 5.26 | 3.23 | 3.44
AGAATGAGGTTATACGTAGGTCAGGGAAGAAAGT | 3.82 | 2.92 | 1.18 | 0.81 | 3.44 | 0.992 | 4.71 | 0.747 | 3.19 | 3.18 | 6.03 | 2.35 | 1.74 | 3.96 | 3.74 | 1.44 | 1.87
